Rows were chosen to be rich in hits. Some 6.8% of all compounds tested hit in one or more screens of this group.
A340 absorber = absorbance at 340 nm; compound absorbance at 340 nm, fold over control; fold change at 10 µM; 65,000 tested, under 10 active; AID 708;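 active = at 10 µM dose, initial 340 nm absorbance at least 2 fold that of control wells; inactive = change under 2 fold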;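 also: initial absorbance extrapolated from kinetic A340 decline of NADH oxidation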
Spn PMK inh = inhibitors of Streptococcus pneumoniae phosphomevalonate kinase; purified PMK, PK/LDH-coupled NADH absorbance 340 nm; inhibition, % at 10 µM; 65,000 compounds, 0.49% hits; AID 539;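 active = top-ranked compounds by inhibition in the single 10 µM screen, taking a fixed number of the strongest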;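 also: 0% = full reaction with DMSO carrier and 100% = background rate without enzyme reaction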
MK inhibit = inhibitors of Streptococcus pneumoniae mevalonate kinase; purified MK, PK/LDH-coupled NADH absorbance 340 nm; inhibition, % at 10 µM; 65,000 compounds, 0.48% hits; AID 555;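 active = ranked among the strongest by inhibition in the single 10 µM screen, a fixed top-ranked set picked for dose follow-up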
Spn DPM-DC inh = inhibitors of Streptococcus pneumoniae diphosphomevalonate decarboxylase. purified DPM-DC, PK/LDH coupled NADH fluorescence. calls only at 10 µM. 65,000 compounds, 0.49% hits. AID 556;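 active = the 320 compounds with the highest percent inhibition in the single-dose primary screen, excluding strongly autofluorescent ones, cut at about 32% in these data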;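 also: kinetic rate of NADH fluorescence loss reporting ADP formed by the decarboxylase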
Autofluor 339 = intrinsic fluorescence of library compounds, ex339/em460 – biochemical, MLSMR library, data from DPM-DC assay, artefact control, profiling panel | fluorescence fold increase at 10 µM | compound autofluorescence, ex339/em460 nm, NADH buffer; active compounds read high; 1 = no-compound wells, NADH background | AID 709 | 65,000 compounds, 5.5% hits;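 active = at 10 µM, mean starting fluorescence two-fold or more over control wells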;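 also: signal is the first read of a kinetic run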
NADH coupling = inhibitors of enzymes used to reach an NAD/NADH endpoint; coupled PK/LDH NADH assays, four targets; IC50, µM (highest dose often 10 µM), without a hit: at the highest dose inhibition; 65,000 compounds, 0.02% hits; AID 774;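 active = single-dose screening hits from any of four coupled enzyme assays that gave an IC50 when retested across doses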;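 also: the DPM-DC format reads NADH fluorescence rather than 340 nm absorbance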
Active calls of the source: *; i = inactive; · = no result shown; + = active, no number.

SMILES	A340 absorber	Spn PMK inh	MK inhibit	Spn DPM-DC inh	Autofluor 339	NADH coupling
COc1ccccc1NC(=O)CCC(=O)Nc1nnc(C(F)(F)F)s1	0.98	0	5	i	1.1	2%
Cc1ccc(C(C(=O)NC2CCCC2)N(Cc2cccnc2)C(=O)c2snc(C(N)=O)c2N)o1 (centres undefined)	1.1	7	9	i	2.6*	13%
CCOC(=O)C1CCCN(C(=O)c2cc3c(=O)n(C)c4ccccc4c3n2C)C1 (centres undefined)	1	14	4	i	1.1	8%
CC(=O)c1coc2ccc(OCCN3CCCCC3)cc12	1	4	7	i	1.1	4%
CCCn1cnc2c(c1=O)c1nc3ccccc3nc1n2CCc1ccccc1	1	2	9	·	4*	6%
COc1cc(OC)c(C(=O)Nc2ncn[nH]2)cc1OC	1	14	6	i	1.2	3%
CCCc1nc2oc3c(NCCN(C)C)ncnc3c2c2c1CCCC2	1	13	4	i	1.4	7%
COc1ccccc1-c1nc(C#N)c(N2CCc3ccccc3C2)o1	1.1	4	7	·	3.9*	6%
CC(=O)Oc1ccc(CCC(C)OC(C)=O)cc1 (centres undefined)	1	0	0	i	1	2%
O=c1[nH]cnc2cc(Cl)ccc12	1	8	12	i	1.1	7%
Cc1ccc(-c2nc(C#N)c(NCCN3CCCCC3)o2)cc1	1.1	6	4	·	2.1*	5%
c1ccc(CSc2nnc3c(n2)OC(c2ccco2)Nc2ccccc2-3)cc1 (centres undefined)	1.1	0	0	i	0.96	2%
CC(C)C(=O)Nc1ccc2c(c1)C(=O)N(CCC(=O)O)C2=O	1	4	0	·	2.3*	2%
COC(=O)CSCc1nc2ccccc2[nH]c1=O	1.1	8	7	i	1.5	12%
CC(=O)Nc1ccn(-c2ccccc2)n1	1	1	11	i	1.1	2%
CN1C(=O)Cc2cc(S(=O)(=O)N3CCOCC3)ccc21	0.99	21	0	i	1	8%
N#Cc1nc(-c2cccs2)oc1NCc1ccccc1Cl	1	6	2	·	2.4*	4%
COC(=O)c1[nH]c2ccccc2c1NC(=O)CN1CCN(C/C=C/c2ccccc2)CC1	1	13	11	i	1.8	9%
O=c1[nH]c(NCCCO)nc2c1C1(CCCC1)Cc1ccccc1-2	1.1	13	8	·	2.1*	11%
Cc1[nH]c2ccc(Br)cc2c(=O)c1CN1CCCCC1	1.1	8	4	i	1.1	4%
COc1cc(C(=O)O)ccc1OC(C)=O	1	13	3	i	1	5%
O=C(NCc1ccco1)Nc1ccc(Br)cc1	1	14	7	i	1.1	8%
Cc1csc(NC(=O)c2cc3c(s2)-c2ccccc2OC3)n1	1	0	7	·	2.5*	1%
Cc1ccc2c(c1)c1c(n2CC2COC(C)(C)O2)C(=O)CCC1 (centres undefined)	1	1	9	·	2.2*	5%
O=c1c2ccccc2ncn1Cc1nc2ccccc2s1	1.1	0	7	i	1.1	2%
SMILES	A340 absorber	Spn PMK inh	MK inhibit	Spn DPM-DC inh	Autofluor 339	NADH coupling
CCn1c(SCC(=O)c2[nH]c(C)c(C(C)=O)c2C)nnc1-c1cccs1	1.1	27*	5	i	1.1	11%
COc1ccc(C2Nc3ccccc3C(=O)N2Cc2ccco2)cc1COc1ccc(NC(C)=O)cc1 (centres undefined)	1.1	1	0	·	3.8*	1%
CCOC(=O)c1[nH]c2cc3c(cc2c1NC(=O)CN1CC(C)CC(C)C1)OCO3 (centres undefined)	1.1	4	4	·	2.4*	4%
Cc1nc2c(c(=O)n1CCC(C)C)c1nc3ccccc3nc1n2Cc1ccc2c(c1)OCO2	1.1	3	2	i	1.3	2%
CCOc1ccc(C(=O)N2CCN(Cc3ccccc3)CC2)cc1	1	0	13	i	1.1	4%
CC1=C(C(=O)OCC2CCCO2)C(c2ccncc2)C2=C(CCCC2=O)N1 (centres undefined)	1.1	6	2	+	1.4	18%
COc1ccc(-n2nc3cc(C)c(NC(=O)c4cccnc4)cc3n2)cc1	1.1	10	8	i	3.3*	14%
O=C(CSc1nnc(Cc2ccccc2)o1)Nc1ccc(Br)cn1	1.1	9	8	i	1.1	6%
COc1cc(-c2nnc(-c3cccs3)o2)cc(OC)c1OC	1	14	0	i	2.5*	13%
Cc1cc(C)c(C#N)c(SCC(=O)N2CCCCC2)n1	1.1	0	0	i	1.1	1%
COc1ccc(CNC(=O)c2cc3c(=O)n4ccccc4nc3n(Cc3cccnc3)c2=N)cc1	1.1	0	5	i	1.9	6%
COc1ccc(C(=O)Nc2cccc3c2C(=O)NC3=O)cc1S(=O)(=O)N1CCOCC1	1.1	25*	4	i	1.5	14%
Cc1cc(NC(=O)CN2CCN(Cc3ccccc3)CC2)nc2c1c(=O)oc1ccccc12	1.1	4	7	i	1.2	5%
Cc1ccc(-c2csc3nnc(SCC(=O)N4CCN(Cc5ccccc5)CC4)n23)cc1	0.99	17	8	i	1	8%
COc1ccc(-c2cc(C(=O)NCCN3CCOCC3)c3ccccc3n2)cc1	1.1	11	0	·	4.9*	6%
O=c1c2ccccc2oc2nc(-c3ccco3)n(Cc3ccccc3)c(=O)c12	1.2	17	12	i	1.1	12%
O=C(O)c1ccccc1NCN1C(=O)C2CC=C(Cl)CC2C1=O (centres undefined)	1	12	0	i	2.6*	9%
O=C(c1cccn2c(=O)c3cc(Cl)ccc3nc12)N1CCN(Cc2ccc3c(c2)OCO3)CC1	1.1	17	0	·	4.9*	9%
COCC(=O)NCCNc1nc2ccc(C)cc2cc1C	1.1	13	0	·	3.5*	7%
c1ccc(CCn2nnnc2C(c2cccs2)N2CCOCC2)cc1 (centres undefined)	1	25*	0	i	1.1	3%
CN(c1ccccc1C(=O)NCC1CCCO1)S(C)(=O)=O (centres undefined)	1	7	6	i	1.2	5%
CCOc1ccc(C(=O)Nc2ccc(NC(=O)c3ccco3)c(Cl)c2)cc1Br	1.1	11	0	i	3*	4%
Cc1ccc2oc(=O)c3cc(C(=O)N4CCN(c5ncccn5)CC4)sc3c2c1	1.1	17	5	·	2.1*	11%
O=C1c2ccccc2NC(c2cccc(F)c2)N1Cc1ccco1 (centres undefined)	0.99	4	6	·	3*	5%
Cc1cc(-c2cc(-c3ccc(Cl)cc3)nc(N)c2C#N)co1	1	4	17	·	2.3*	11%
O=C(O)CCCNCc1ccccc1F	0.98	11	5	i	1.1	5%
COc1cccc(-c2nc(C(N)=O)c3[nH]c(=O)n(-c4ccccc4)c3n2)c1OC	1.1	3	3	i	1.1	4%
